In PubChem BioAssay AID463115 (University of Pittsburgh Molecular Library Screening Center, 2010):
Among all 220,000 compounds or so, about 130 (0.059%) were called active. Only a selection was taken, and actives are over-represented in it overall. A number with no mark means an inactive call. Cut-off read from the data, not from the text of the source: active = inhibition above about 25%; inactive = the rest.

Target: Furin (Homo sapiens) (UniProt P09958)
Experiment: furin protease activity blockers – biochemical, fluorescence intensity, primary screen (AID 463115)
Details: purified furin, fluorogenic substrate cleavage, hits give high values; at 30 µM unless noted

Furin (Homo sapiens), sequence (P09958 108-714 limits assumed): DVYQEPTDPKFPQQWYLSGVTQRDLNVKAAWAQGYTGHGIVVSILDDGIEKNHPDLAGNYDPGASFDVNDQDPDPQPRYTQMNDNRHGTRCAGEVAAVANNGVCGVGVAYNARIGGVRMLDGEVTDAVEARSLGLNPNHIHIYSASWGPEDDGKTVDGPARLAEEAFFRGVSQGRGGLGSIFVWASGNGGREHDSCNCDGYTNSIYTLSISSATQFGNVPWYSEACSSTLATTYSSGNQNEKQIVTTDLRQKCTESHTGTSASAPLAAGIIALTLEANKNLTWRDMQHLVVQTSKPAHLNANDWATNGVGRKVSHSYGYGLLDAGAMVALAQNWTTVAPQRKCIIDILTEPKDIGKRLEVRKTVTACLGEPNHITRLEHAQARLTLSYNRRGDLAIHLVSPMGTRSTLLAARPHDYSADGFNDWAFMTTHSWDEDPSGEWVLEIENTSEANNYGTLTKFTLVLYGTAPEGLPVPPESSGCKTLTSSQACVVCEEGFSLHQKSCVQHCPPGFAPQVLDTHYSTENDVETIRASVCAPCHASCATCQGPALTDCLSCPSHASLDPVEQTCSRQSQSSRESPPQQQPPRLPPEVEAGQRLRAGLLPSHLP

SMILES | inhibition
CSCC[C@H](NC(=O)OC(C)(C)C)C(=O)N/N=C/c1cc2ccc(C)cc2nc1Cl | -14.1%
O=S(=O)(c1ccc(F)cc1)N1CCN(Cc2ccccc2C(F)(F)F)CC1 | -12.9%
CC(=O)C1=C(C)NC(=O)NC1c1cc(Br)ccc1OCC#N (stereo not given) | -17.2% [at 20 µM]
Cc1ccc2nc(COc3ccc(N(C)S(=O)(=O)c4ccccc4)cc3)cc(=O)n2c1 | -21.2%
CCC(C)(C)NC(=O)C(c1cccc(OC)c1OC)N(CC(C)C)C(=O)CCC(=O)Nc1cc(C)on1 (stereo not given) | -14.8%
O=C(NC1CCN(Cc2ccccc2)CC1)c1c(F)cccc1F | -12.2%
S=C(NN=C1CCN(Cc2ccccc2)CC1)NC1CCCCC1 | -25.8%
CCCC1OC23CCCCC2C(C#N)(C#N)C1(C#N)C(=N)O3 (stereo not given) | -12.5%
Cc1ccc(C(=O)NC(=S)Nc2ccc3[nH]c(=O)[nH]c3c2)cc1C | -13.7%
Nc1c(NCCc2ccccc2)c2ccccc2oc1=O | -0.514%
COc1ccc(O)c(C=Nc2cc(C)on2)c1 | -25.7%
O=C(O)C1C2CC2CN1C(=O)c1ccc(Cl)cc1Cl (stereo not given) | -14.1%
CCOc1ccc(N2C(=O)/C(=C/c3ccc(C)o3)N(C)C2=S)cc1 | 3.15%
C=C(C)C(=O)O[C@H]1C/C(C)=C\C(=O)/C=C(\C)[C@H](O)[C@@H]2OC(=O)C(=C)[C@@H]21 | -5.36%
CCOCN(C(=O)Cn1c(C(C)O)nc2ccccc21)c1c(C)cccc1CC (stereo not given) | -22.3% [at 20 µM]
COc1ccc(CCNc2cc(C)nc3c(-c4ccc(Cl)cc4)c(C)nn23)cc1OC | 9.61%
CCn1c(-c2cccnc2Cl)nc2cc(C)c(C)cc21 | -16.4%
CCOC(=O)c1nnn2c1nc(N1CCN(c3ccccc3)CC1)c1ccccc12 | -23.3%
C/C=C/C(=O)Nc1ccc(N2CCN(c3ccc(C(F)(F)F)cn3)CC2)nc1 | -27.8%
COC(=O)c1ccc(C(=O)OC)c(NC(=S)N2CCN(c3ccc(F)cc3)CC2)c1 | -22.8%
CC(C)(C)NC(=O)NC(=O)COC(=O)Cc1ccc(Cl)cc1Cl | -11.5%
C=CCC(CC=C)(C(N)=O)c1ccccc1 | -29.7%
CC(C)(C)NC(=O)c1cccc(NC(=O)Cc2ccc(Br)cc2)c1 | -14.8%

SMILES | inhibition
O=C(NC1CCN(Cc2ccccc2)CC1)c1cc(Br)c(Br)[nH]1 | -27.8%
CCN(CC)c1ccc(NC(=O)C2CCC(CNc3c(N4CCCC4)c(=O)c3=O)CC2)c(C)c1 (stereo not given) | -28.8%
O=c1[nH][nH]c(C(F)(F)F)c1C=NCc1ccccc1Cl | -7.43% [at 20 µM]
CC(C)C(O)C1CCN(Cc2nc(Cc3ccccc3Cl)no2)CC1 (stereo not given) | -21.2%
Cc1cc(N=CC2=C(O)CCCC2=O)no1 | 42.3% (active)
CCN=C1S/C(=C\c2cc(Br)ccc2OCC(=O)OCC)C(=O)N1CC | -4.2%
CC1(C)CC(=O)C(N=Nc2ccc(S(=O)(=O)N3CCCCCC3)cc2)=C(O)C1 | -26.5%
CNC(=O)c1[nH]cnc1C(=O)N[C@@H](CC(C)C)C(=O)OCc1ccccc1 | -29.8%
O=C(CNC(=O)COc1ccccc1)NCCc1ccccn1 | -14%
Cc1ccccc1NC(=O)Nc1ccccc1N1CCCCC1 | -10.3%
Cn1c(SCC(=O)Nc2ccc(Cl)cc2)nc(O)cc1=O | -15%
O=C(O)CC/C(=N\NC(=O)c1ccc(F)cc1)c1ccc(Br)cc1 | -17.1%
CC(CC(=O)O)CC(=O)NNC(=O)c1cccc(Br)c1 (stereo not given) | 4.22%
CCc1cc(C(=O)OC)c(NC(=O)CC2Sc3ccc(C(F)(F)F)cc3NC2=O)s1 (stereo not given) | -18.6%
CCOc1ccc(NC(=S)NC(=O)/C=C/c2ccc(OC)cc2)c([N+](=O)[O-])c1 | -14.6%
O=C(NCCc1ccccn1)c1cc(-c2ccc(Cl)cc2)nc2ccccc12 | -20.1%
Cc1ccc(-n2nc3cc(Cl)c(NC(=O)c4ccco4)cc3n2)cc1 | -6.45% [at 20 µM]
C=CCOc1ccc(/C=N/NC(=O)C(C)Sc2ccccn2)cc1OCC (stereo not given) | -21.6%
Fc1ccccc1OCCCCn1cncn1 | -28.7% [at 20 µM]
CC(C)C(=O)NCc1cc(-c2ccc(Cl)cc2)no1 | 2.24%
CCc1ccc(NC(=O)CC2C(=O)NCCN2C(=S)Nc2ccccc2)cc1 (stereo not given) | -22.7%
Clc1ccc(-c2nnc(-c3ccccc3)nc2N2CCSCC2)cc1 | -4.61% [at 20 µM]
